Assay results from PubChem BioAssay (NCATS).
Several values for one entry are separate records, joined by “and”; a condition that tells them apart may be missing. Equal entries are not always repeated. Records with an inconclusive call do not appear. A call without a number means that no potency is given here. Activity calls are given as the source filed them. Calls follow the shape of the full dose curve.

Assay: qHTS assay for small molecule disruptors of the mitochondrial membrane potential - 1 hr assay (AID 651754); also: nearly all actives have a fitted effect of over 35% in size
Details: series mostly up to 92.2 µM
Description: National Center for Advancing Translational Sciences [NCATS]
NIH Chemical Genomics Center [NCGC]
National Institutes of Environmental Health Sciences [NIEHS]
National Toxicology Program [NTP]
Mitochondrial membrane potential (MMP), one of the parameters for mitochondrial function, is generated by mitochondrial electron transport chain that creates an electrochemical gradient by a series of redox reactions. This gradient drives the synthesis of ATP, a crucial molecule for various cellular processes. Measuring MMP in living cells is commonly used to assess the effect of chemicals on mitochondrial function. […] The dye accumulates in the mitochondria of healthy cells as aggregates, with red fluorescence. The mitochondrial potential collapses and the dye can no longer accumulate in the mitochondria and remains in the cytoplasm in monomers, with green fluorescence.
2,000 HepG2 cells in 5 uL/well were dispensed into black, clear-bottom 1536-well plates using a Multidrop Combi (Thermo Scientific) dispenser. The assay plates were incubated overnight at 37C to allow cells to attach to the wells, followed by the transfer of 23 nL compound or DMSO vehicle by a pin tool (Kalypsys). The plates were incubated for 1 hr at 37C and 5% CO2, followed by the addition of 5 uL of 2X Mito-MPS dye (BD Biosciences) into each well using Flying Reagent Dispenser (Aurora Discovery) and then following 30 min incubation at 37C. Fluorescence intensity (490nm excitation and 535nm emission for monomers; and 540nm excitation and 590nm emissions for aggregates) was measured using an Envision plate reader.
Potency is read from the fitted curve at half-maximal effect.

Compound	Potency
O=C(O)C(Cl)(Cl)Cl	inactive
CC(C)CCON=O	inactive
COc1ccc2c(c1OC)C(=O)OC2C1c2cc3c(cc2CCN1C)OCO3 (stereo unspecified)	inactive
O=C1C=CC(=O)C=C1	inactive
Oc1cc(Cl)c(Cl)cc1Cl	47.3 µM (active)
CCCCCl	inactive
O=C/C=C/c1ccccc1	inactive
ClC=C(Cl)Cl	inactive
O=C1CCO1	inactive
O=[N+]([O-])c1ccccc1	inactive
[O]=[Cr](=[O])([OH])[O][Cr](=[O])(=[O])[OH]	inactive
ClCC1CO1 (stereo unspecified)	inactive
CCCCCCCCOC(=O)c1ccccc1C(=O)OCCCCCCCC	inactive
COC1=CC(=O)O[C@@H](/C=C/c2ccccc2)C1	inactive
C[C@H]1CC[C@@H]2[C@@H](C)[C@H]3[C@H](C[C@H]4[C@@H]5CC=C6CC(O[C@@H]7O[C@H](CO)[C@H](O)[C@H](O[C@@H]8O[C@H](CO)[C@@H](O)[C@H](O)[C@H]8O)[C@H]7O[C@H]7O[C@@H](C)[C@H](O)[C@@H](O)[C@H]7O)CC[C@]6(C)[C@H]5CC[C@]34C)N2C1 (stereo partly specified)	33.5 µM (active)
C[C@H]1CCC[C@H](O)CCCCCc2cc(O)cc(O)c2C(=O)O1	33.5 µM (active)
O=CC=O	inactive
Clc1ccccc1Cl	inactive
[O]=[Cd]	inactive
NNC(N)=O	inactive
S=C=S	inactive
ClC(Cl)(Cl)Cl	inactive
CC(C)(C)c1cc(O)ccc1O	inactive
O=Cc1ccco1	inactive
O=C1C2CC=CCC2C(=O)N1SC(Cl)(Cl)Cl (stereo unspecified)	26.6 µM (active) and 33.5 µM (active)
C=CCN=C=S	inactive
